# Test results from PubChem BioAssay (NCI).
# Where “and” joins values, the source holds several entries; their conditions need not be identical. Equal entries are not always repeated. Compounds without any hit were thinned out: in the full panel of roughly 83,000, 20% have a hit.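 A percent growth of 40 corresponds to 60% growth inhibition; 0 means no net growth; -100 means all cells died. Active threshold: below 10.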 Calls of active or inactive are those of the source.
# System: HL-60(TB) leukemia
# Test: NCI-60 one-dose screen, 48 h (100 = growth as untreated, 0 = no growth, -100 = all killed)
# Details: 10 µM unless noted
row,Structure (SMILES),growth
1,COC(=O)c1cc(-c2cccs2)c(C#N)c(N)c1C#N,108% (inactive)
2,CCOc1ccc(Nc2c3ccccc3nc3ccccc23)cc1,90.2% (inactive) and 8.63% (active) and 8.99% (active)
3,N#CC1=C(N)Oc2ccc3ccccc3c2C1c1ccccc1 (centres undefined),2.02% (active)
4,O=C1c2cc3c(cc2-c2c1c1ccc(Cl)cc1c(=O)n2CCCNCCO)OCO3,-64% (active)
5,N#CC1=C(/N=C/c2ccccc2)Oc2c(ccc3ccccc23)C1c1ccccc1 (centres undefined),0.269% (active)
6,Cn1cc(-c2csc(-c3cn(CCCN4CCCCC4)c4ccc(F)cc34)n2)c2cccnc21,56.3% (inactive)
7,C#CCOc1ccc2ncnc(Nc3cccc(CNC(=O)CCl)c3)c2c1,35.2% [8.25 µM] (inactive)
8,COc1cc(-c2nc3sc4c(c3c(=O)[nH]2)CCCCCC4)cc(OC)c1OC,-19.3% (active)
9,CC(=O)/C(=C/c1ccc(-c2ccccc2)cc1)C(=O)c1ccccc1,56.3% (inactive)
10,O=C1C=C(Nc2ccccc2)c2ccccc2C1=O,79.5% (inactive) and 101% (inactive)
11,O=C1/C(=C\c2cn(-c3ccccc3)nc2-c2ccc(-c3cccs3)cc2)CCc2ccccc21,50.2% (inactive)
12,COc1ccc(-c2nnc(SC/C(=N\O)c3ccccc3)o2)cc1,86.8% (inactive)
13,COc1ccc2[nH]cc(-c3nc(-c4c[nH]c5ccncc45)cs3)c2c1,3.64% (active)
14,O=C(c1nn(-c2ccc(Cl)cc2)cc1O)n1nc(C(F)(F)F)cc1-c1ccccc1,-14.8% (active)
